From PubChem BioAssay (Tox21) come the findings set out here.

Where “and” joins values, the source holds several entries; their conditions need not be identical. Equal entries are not always repeated. Records with an inconclusive call do not appear. Where a structure was tested more than once in an assay, its records may differ in their call. Calls of active or inactive are those of the source. Unless noted, the call rests on the fitted dose curve; in most records, active means well fitted curve in the direction sought with a large enough effect in the repeat runs; inconclusive means weak or mixed curves; inactive means no such curve, though single readings can be large; an effect the other way counts as inactive or inconclusive.

Assay [1] deals with Retinoic acid receptor RXR-alpha (Homo sapiens) (UniProt P19793). Briefly: qHTS assay to identify small molecule agonists of the RXR signaling pathway (AID 1159527; calls by dose curve; further: nearly all actives have a fitted effect of over 35% in size). Summed up:
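16 hr incubation of compound-treated RXR-alpha-UAS-bla HEK 293T cells (2% charcoal-stripped FBS, 37 C) preceded a 2 hr room-temperature LiveBLAzer FRET substrate step and blue/green fluorescence measurement.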
On the technique in general: In qHTS, concentration-response curves come from the screen itself.

Assay [2] in a line: qHTS assay to identify small molecule agonists of the RXR signaling pathway - cell viability counter screen (AID 1159529). Further: nearly all actives have a fitted effect of over 50% in size. Further: potency means the concentration at half of the fitted maximal effect.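 On activity change, negative = cytotoxicity: HEK 293T cells carrying an RXR-alpha UAS beta-lactamase reporter; series mostly up to about 77 µM.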 Summed up: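 In this parallel viability measure, GeneBLAzer RXR-alpha HEK 293T cells (2% charcoal-stripped FBS) were given a 5 hr preincubation, treated with compounds 16 hr at 37 C, and read by CellTiter-Glo luminescence.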
A short description of assay [3]: qHTS assay to identify small molecule antagonists of the retinoid acid receptor (RAR) signaling pathway - cell viability counter screen (AID 1159551). Further: nearly all actives have a fitted effect of over 35% in size. Summed up: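 In this counter screen, the RARE-luciferase line C3RL4 was exposed for 6 h at 37 C and 5% CO2 to compounds with retinol at 1 uM final. Cellular ATP, read by luminescence, served as the viability measure.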

The nature of assay [4]: qHTS assay to identify small molecule antagonists of the estrogen related receptor (ERR) signaling pathway - cell viability counter screen (AID 1224818). Further: series mostly up to about 46 µM. Summed up:
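Viability of ERR cells, CellTiter-Fluor fluorescence; 17.5 h compound exposure at 37 C, DMSO vehicle; 30 min reagent incubation at 37 C/5% CO2.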

A short description of assay [5]: qHTS assay to identify small molecule antagonists of the estrogen related receptor signaling pathway with the pleiotropic PPARgamma coactivator (PGC) cell viability counter screen (AID 1224822; further: series mostly up to about 46 µM). Summed up: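 17.5 h compound treatment of PGC/ERR cells at 37 C; readout CellTiter-Fluor fluorescence; run alongside the PGC/ERR antagonist screen to flag cytotoxic compounds.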

Assay [6] is described as follows: qHTS assay to identify small molecule antagonists of the estrogen related receptor (ERR) signaling pathway from Tox21 library - cell viability counter screen (AID 1224834). Further: nearly all actives have a fitted effect of over 30% in size. Further: potency means the concentration at half of the fitted maximal effect. Summed up: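 Counter screen run in ERR cells (2,000 cells/well): cells pre-incubated 6 h, then treated with compounds for 17.5 h at 37 C. Fluorescence was read 30 min after CellTiter-Fluor addition.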

Assay [7] has as its target Luciferin 4-monooxygenase (Photinus pyralis) (UniProt P08659). Briefly: qHTS assay to identify small molecule inhibitors of firefly luciferase (AID 1224835). Further: series mostly up to about 120 µM; nearly all actives have a fitted effect of over 25% in size. Summed up:
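Inhibition of purified Photinus luciferase is measured by luminescence. Substrate levels (D-luciferin, ATP) sit at their KM values. Each compound is tested in a concentration series.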

Assay [8] in a line: qHTS assay to identify small molecule agonists of the constitutive androstane receptor (CAR) signaling pathway - cell viability counter screen (AID 1224836). Further: series mostly up to about 92 µM; nearly all actives have a fitted effect of over 45% in size. Summed up: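 Using CellTiter-Fluor, viability of HepG2 cells harbouring hCAR and CYP2B6-2.2kb was measured following 23 h incubation with a 15-concentration compound series plus PK11195 (0.75 uM final).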
The nature of assay [9]: qHTS assay to identify small molecule antagonists of the constitutive androstane receptor (CAR) signaling pathway - cell viability counter screen (AID 1224837). Further: series mostly up to about 92 µM; nearly all actives have a fitted effect of over 45% in size. Summed up:
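CITCO at 50 nM final was added alongside compounds (15 concentrations) to double-stable hCAR/CYP2B6-2.2kb HepG2 cells. Following 23 hr at 37 C, cell viability was quantified by CellTiter-Fluor fluorescence intensity.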

Assay [10] addresses Nuclear receptor subfamily 1 group I member 3 (Homo sapiens) (UniProt Q14994). Kind of assay: qHTS assay to identify small molecule antagonists of the constitutive androstane receptor (CAR) signaling pathway (AID 1224838). Further: nearly all actives have a fitted effect of over 40% in size. Further: potency means the concentration at half of the fitted maximal effect. Summed up: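 Inhibition of CITCO-driven (50 nM final) CYP2B6 reporter expression is measured in HepG2 cells stably carrying hCAR. Fifteen compound concentrations are applied for 24 h at 37 C, followed by luciferase luminescence.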

Assay [11] has the same target. Kind of assay: qHTS assay to identify small molecule agonists of the constitutive androstane receptor (CAR) signaling pathway (AID 1224839). Further: nearly all actives have a fitted effect of over 15% in size. Further: potency means the concentration at half of the fitted maximal effect. On activation: series mostly up to about 92 µM. Summed up:
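Double-stable HepG2 cells (hCAR, CYP2B6-2.2kb) seeded 4 h before compound addition. Exposure 24 h with 0.75 uM PK11195 final. Luciferase detected by ONE-Glo.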

Assay [12] is described as follows: qHTS assay to identify small molecule antagonists of the estrogen related receptor signaling pathway with the pleiotropic PPARgamma coactivator (PGC) from Tox21 10K library - cell viability counter screen (AID 1224840; active means well fitted cell-killing curve with a large enough effect in the repeat runs, not every such curve was filed as active; further: nearly all actives have a fitted effect of over 40% in size). Summed up: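 Readout: fluorescence intensity from CellTiter-Fluor after 30 min at 37 C/5% CO2. Preceded by 17.5 h treatment of PGC/ERR cells with DMSO-dissolved compounds, added 6 h post-seeding.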

In assay [13] the target is Thyrotropin receptor (Homo sapiens) (UniProt P16473). Kind of assay: qHTS assay to identify small molecule agonists of the thyroid stimulating hormone receptor (TSHR) signaling pathway (AID 1224843; calls by dose curve; further: nearly all actives have a fitted effect of over 45% in size). Summed up:
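Agonist activity read as cAMP rise via d2/cryptate HTRF competition, 1 h room-temperature detection, in HEK293 cells expressing TSHR. Fifteen-point titrations, each run in triplicate, with a 30 min room-temperature incubation beforehand.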

Assay [14] can be described thus: qHTS assay to identify small molecule agonists of the hypoxia (HIF-1) signaling pathway - cell viability counter screen (AID 1224844; calls by dose curve; further: nearly all actives have a fitted effect of over 50% in size). Summed up: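 In this counter screen, HRE-bla ME-180 cell viability after 17 hrs of compound exposure at 37C was read by CellTiter-Glo luminescence, multiplexed with the beta-lactamase reporter measurement.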
Assay [15] in a line: qHTS assay to identify small molecule agonists of H2AX (AID 1224845; active means well fitted activation curve with a large enough effect in the signal ratio in the repeat runs, not every such curve was filed as active; the % refers to the signal ratio). Summed up: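 Phospho-H2AX Ser139 measured by HTRF (ex 320 nm; em 665 and 620 nm) after 24 hr antibody incubation. Compounds, 15 concentrations, 0.76% DMSO, were applied to CHO-K1 cells for 3hr at 37C before lysis.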
Assay [16] is described as follows: qHTS assay to identify small molecule antagonists of the estrogen related receptor signaling pathway with the pleiotropic PPARgamma coactivator (PGC) from Tox21 10K library (AID 1224841; call rule not given here; further: series mostly up to about 92 µM; actives are mostly falling curves and most rising ones were filed inactive; nearly all actives have a fitted effect of over 50% in size). Summed up: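 One-Glo luminescence, measured after half an hour at room temperature, quantified reporter output of PGC/ERR cells. These had been plated at 2,000 per well, incubated 6 h, dosed with compounds in DMSO, then kept 18 h at 37 C.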

A short description of assay [17]: qHTS assay to identify small molecule agonists of the estrogen related receptor signaling pathway with the pleiotropic PPARgamma coactivator (PGC) from Tox21 10K library (AID 1224842). Further: nearly all actives have a fitted effect of over 15% in size. Summed up:
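Luminescence from One-Glo (30 min, room temperature) measured after PGC/ERR cells had 18 h at 37 C with pinned compound (23 nL in DMSO). Cells had been seeded at 2,000 per well and pre-incubated 6 h.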

A short description of assay [18]: qHTS assay to identify small molecule agonists of the hypoxia (HIF-1) signaling pathway (AID 1224846; active means well fitted activation curve with a large enough effect in the signal ratio in the repeat runs, not every such curve was filed as active; the % refers to the signal ratio). Summed up:
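ME-180 HRE-bla reporter cells; compounds in DMSO, 17 h at 37C; read-out beta-lactamase via CCF4-AM FRET.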

A short description of assay [19]: qHTS assay to identify small molecule agonists of the retinoic acid receptor (RAR) signaling pathway (AID 1159553). Summed up:
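In this cell-based screen, 1,000 C3RL4 cells per well were cultured overnight, dosed with test chemicals in DMSO for 6 hr, and assessed for RARE luciferase luminescence.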
On the % scale 0 is the no-effect control and ±100 the full control effect.

Thyrotropin receptor (Homo sapiens), sequence (P16473 whole entry, looked up): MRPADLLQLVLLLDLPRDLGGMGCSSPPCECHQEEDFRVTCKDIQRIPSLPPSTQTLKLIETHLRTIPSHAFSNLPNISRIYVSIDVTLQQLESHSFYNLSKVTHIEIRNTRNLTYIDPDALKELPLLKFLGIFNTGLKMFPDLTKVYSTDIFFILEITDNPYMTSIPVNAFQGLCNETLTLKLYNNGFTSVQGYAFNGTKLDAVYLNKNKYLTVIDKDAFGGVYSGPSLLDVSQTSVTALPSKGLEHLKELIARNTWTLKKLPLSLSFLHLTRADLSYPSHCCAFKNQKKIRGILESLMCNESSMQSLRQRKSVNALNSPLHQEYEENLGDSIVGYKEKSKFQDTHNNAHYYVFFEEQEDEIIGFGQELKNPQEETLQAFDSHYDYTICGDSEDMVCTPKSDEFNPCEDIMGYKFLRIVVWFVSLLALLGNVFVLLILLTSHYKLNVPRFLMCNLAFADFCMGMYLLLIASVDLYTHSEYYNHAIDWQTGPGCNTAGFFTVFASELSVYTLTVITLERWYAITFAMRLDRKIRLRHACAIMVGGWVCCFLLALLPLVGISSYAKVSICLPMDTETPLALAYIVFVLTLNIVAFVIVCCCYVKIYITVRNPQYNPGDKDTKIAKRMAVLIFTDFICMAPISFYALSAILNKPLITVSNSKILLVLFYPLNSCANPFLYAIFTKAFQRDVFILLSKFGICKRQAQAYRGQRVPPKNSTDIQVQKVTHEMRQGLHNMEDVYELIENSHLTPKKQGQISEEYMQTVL
Nuclear receptor subfamily 1 group I member 3 (Homo sapiens), sequence (Q14994 whole entry, looked up): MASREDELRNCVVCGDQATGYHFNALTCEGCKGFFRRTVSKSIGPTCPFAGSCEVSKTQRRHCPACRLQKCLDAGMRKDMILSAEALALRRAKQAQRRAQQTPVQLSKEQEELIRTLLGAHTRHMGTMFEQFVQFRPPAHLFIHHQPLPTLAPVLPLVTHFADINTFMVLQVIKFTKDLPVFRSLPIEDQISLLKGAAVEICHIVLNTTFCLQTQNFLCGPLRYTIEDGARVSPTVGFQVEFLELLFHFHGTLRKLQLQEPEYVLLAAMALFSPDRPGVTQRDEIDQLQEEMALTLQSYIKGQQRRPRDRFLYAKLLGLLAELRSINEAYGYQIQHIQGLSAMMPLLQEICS
Luciferin 4-monooxygenase (Photinus pyralis), sequence (P08659 whole entry, looked up): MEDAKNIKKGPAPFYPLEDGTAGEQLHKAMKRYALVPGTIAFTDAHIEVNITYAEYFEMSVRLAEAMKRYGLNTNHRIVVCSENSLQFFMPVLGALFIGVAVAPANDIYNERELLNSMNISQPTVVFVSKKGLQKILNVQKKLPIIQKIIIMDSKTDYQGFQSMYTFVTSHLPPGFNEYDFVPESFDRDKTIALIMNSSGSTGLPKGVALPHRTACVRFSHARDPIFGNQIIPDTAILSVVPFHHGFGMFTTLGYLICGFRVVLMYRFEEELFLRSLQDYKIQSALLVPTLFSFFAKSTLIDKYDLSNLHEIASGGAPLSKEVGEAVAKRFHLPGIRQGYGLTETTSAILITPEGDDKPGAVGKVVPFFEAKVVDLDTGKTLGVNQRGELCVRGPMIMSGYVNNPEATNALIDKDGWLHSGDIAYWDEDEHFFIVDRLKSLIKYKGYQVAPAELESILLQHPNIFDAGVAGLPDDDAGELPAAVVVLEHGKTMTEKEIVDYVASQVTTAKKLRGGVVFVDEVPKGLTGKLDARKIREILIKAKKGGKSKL
Retinoic acid receptor RXR-alpha (Homo sapiens), sequence (P19793 whole entry, looked up): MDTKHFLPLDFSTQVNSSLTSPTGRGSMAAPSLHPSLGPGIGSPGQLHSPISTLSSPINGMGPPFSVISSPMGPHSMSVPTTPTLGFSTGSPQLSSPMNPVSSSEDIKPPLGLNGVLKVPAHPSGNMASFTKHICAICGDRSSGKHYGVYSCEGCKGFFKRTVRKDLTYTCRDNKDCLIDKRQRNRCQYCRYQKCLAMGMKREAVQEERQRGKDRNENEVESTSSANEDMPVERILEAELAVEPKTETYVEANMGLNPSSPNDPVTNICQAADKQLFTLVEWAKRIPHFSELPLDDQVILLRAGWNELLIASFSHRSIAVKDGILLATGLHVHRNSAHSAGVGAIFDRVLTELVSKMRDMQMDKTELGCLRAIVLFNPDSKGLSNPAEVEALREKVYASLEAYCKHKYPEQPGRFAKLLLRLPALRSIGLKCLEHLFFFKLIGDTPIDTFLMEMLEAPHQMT

`O=c1[nH]c(=O)n([C@H]2C[C@H](O)[C@@H](CO)O2)cc1Br`: the Potency result in [1], in assay [2], in assay [6], in assay [7], in assay [8] and in assay [9] was “inactive” in each case. The Potency result in [10], in assay [12], in assay [13], in [14] and in assay [15] was “inactive” in each case. For the same compound, the call in assay [3], in assay [4] and in assay [5] was inactive. For the same compound, in assay [11], the Potency is 7.81 µM (active) and 10.6 µM (active).

Take `CN(C)CCC(c1ccc(Cl)cc1)c1ccccn1` (configuration not stated): the Potency result in [1], in [8], in assay [12], in [13], in assay [14] and in [15] was “inactive” each time. Further, the Potency is 55.1 µM (active) in assay [2]; 48.7 µM (active) and inactive in [6]. Also, the compound was called inactive in [3], in assay [4] and in assay [5].

With `CN(C)CCCN`, the Potency entry in assay [1], in assay [2], in [6], in [7], in [8] and in [9] was “inactive” each time. The Potency entry in assay [10], in assay [11], in [12], in [16], in assay [13] and in [14] was “inactive” each time. Besides, in [15], the Potency entry is “inactive”. The compound was called inactive in assay [3], in assay [17] and in assay [18].

Turning to `O=C(O)CCCCCCCCCCC(=O)O`, the Potency result in [1], in assay [2], in [6], in assay [7], in assay [8] and in assay [9] was “inactive” in each case. Moreover, the Potency entry in assay [11], in assay [12], in [13], in assay [14] and in assay [15] was “inactive” in each case. In addition, the outcome in [3] and in [18] was inactive. For the same compound, in [10], the Potency entry is “inactive and 1 nM (active)”.

Regarding `CCN(CC)CCCC(C)Nc1ccnc2cc(Cl)ccc12` (configuration not stated), the activation in assay [1] was -0.146% [at 15.8 µM] (inactive). Moreover, the activity change, negative = cytotoxicity in assay [2] is -13.3% [at 6.97 µM] (inactive) and -18.7% [at 15.8 µM] (inactive); in assay [3], 1.59% [at 8.39 µM] (inactive) and -1.6% [at 19 µM] (inactive); in assay [14], -3.66% [at 15.8 µM] (inactive). The compound was called inactive in assay [4]. Besides, the viability change, negative = cytotoxic in [6] is -0.582% [at 8.39 µM] (inactive); in assay [8], -3.22% [at 8.39 µM] (inactive); in [12] it was -1.36% [at 8.39 µM] (inactive) and -20.9% [at 19 µM] (inactive). The activity change, negative = inhibition in assay [7] is -0.277% [at 10.5 µM] (inactive) and -0.0339% [at 23.6 µM] (inactive). Moreover, the activation (H2AX phosphorylation) in assay [15] is 3.5% [at 14 µM] (inactive) and -4.76% [at 31.6 µM] (inactive).

Regarding `CN(C)CCOCCN(C)C`, the Potency result in assay [1], in assay [2], in assay [6], in assay [7], in assay [8] and in assay [9] was “inactive” each time. Moreover, the Potency result in assay [10], in [11], in assay [12], in assay [16], in assay [13] and in assay [14] was “inactive” in each case. Further, in assay [15], the Potency result is “inactive”. The result in assay [3], in assay [17] and in [18] was inactive.

For the compound `COc1ccc2cc([C@H](C)C(=O)O)ccc2c1`, the Potency result in assay [1], in assay [2], in assay [6], in assay [8], in [9] and in assay [10] was “inactive” in each case. The Potency result in assay [12], in assay [13], in assay [14] and in [15] was “inactive” in each case. Moreover, the outcome in assay [3], in assay [4] and in assay [5] was inactive.

`CCCCCC(N)=O`: the Potency result in assay [1], in [2], in assay [6], in [7], in assay [8] and in assay [9] was “inactive” each time. The Potency entry in [10], in assay [11], in assay [12], in assay [13], in assay [14] and in [15] was “inactive” in each case. Further, the call in [3] and in assay [18] was inactive.

In the case of `O=C(O)c1cc(O)c(O)c(O)c1`, the Potency result in assay [1], in assay [2], in assay [19], in assay [8], in assay [9] and in assay [10] was “inactive” each time. The Potency result in [11], in assay [12], in assay [13] and in [14] was “inactive” in each case. Further, the outcome in assay [3] and in assay [18] was inactive. For the same compound, the Potency in [6] is 61.7 µM (active).
